Laboratory results: the antibiotic and cytotoxicity screens of Wong et al. (2023)
Screen size: about 39,000 compounds; about 3,300 (8.5%) were called active. The entries come from a sample that favours actives as a whole.

system: HepG2; assay: cytotoxicity call (relative viability < 0.9); details: 10 µM

| SMILES | cytotoxicity call |
| --- | --- |
| CC(C)NC(=O)Nc1ccc2c(c1)CC(=O)N([C@@H](C)CO)C[C@@H](C)[C@H](CN(C)C(=O)Nc1ccc3c(c1)OCO3)O2 | inactive |
| C[C@@H]1CCCCO[C@@H](CN(C)C(=O)Nc2cccc3ccccc23)[C@@H](C)CN([C@H](C)CO)C(=O)c2cc(NC(=O)c3ccccc3)ccc2O1 | inactive |
| C[C@H](CO)N1C[C@H](C)[C@@H](CN(C)S(=O)(=O)c2cccs2)OCCCC[C@H](C)Oc2ccc(NC(=O)Nc3ccc(C(F)(F)F)cc3)cc2C1=O | inactive |
| Cc1noc(C)c1S(=O)(=O)N(C)C[C@H]1OCCCC[C@H](C)Oc2ccc(NC(=O)Nc3cccc4ccccc34)cc2C(=O)N([C@H](C)CO)C[C@H]1C | inactive |
| Cc1ccc(S(=O)(=O)Nc2ccc3c(c2)CC(=O)N([C@H](C)CO)C[C@H](C)[C@@H](CN(C)S(=O)(=O)c2cccs2)O3)cc1 | inactive |
| Cc1noc(C)c1S(=O)(=O)Nc1ccc2c(c1)C(=O)N([C@@H](C)CO)C[C@@H](C)[C@H](CN(C)Cc1ccccc1)OCCCC[C@H](C)O2 | inactive |
| C[C@@H]1CN([C@H](C)CO)S(=O)(=O)c2ccc(C#Cc3ccc(F)cc3)cc2O[C@@H]1CN(C)CC1CC1 | inactive |
| COc1ccc(S(=O)(=O)N2C[C@@H](O)COC[C@H]3O[C@@H](CC(=O)NCCCN4CCOCC4)CC[C@@H]32)cc1 | inactive |
| COc1ccc(S(=O)(=O)Nc2ccc3c(c2)C(=O)N([C@H](C)CO)C[C@H](C)[C@@H](CN(C)C(=O)CCC(F)(F)F)OCCCC[C@H](C)O3)cc1 | inactive |
| C[C@H](CO)N1C[C@H](C)[C@@H](CN(C)Cc2ccc(-c3ccccc3)cc2)Oc2c(NC(=O)C3CCOCC3)cccc2C1=O | inactive |
| COc1ccc(CN(C)C[C@H]2Oc3ccc(NC(=O)CCCCCC(=O)Nc4ccccc4N)cc3CC(=O)N([C@@H](C)CO)C[C@H]2C)cc1 | active |
| C[C@@H]1CCCCO[C@H](CN(C)Cc2ccncc2)[C@@H](C)CN([C@@H](C)CO)C(=O)c2cc(NC(=O)Nc3ccc(F)cc3)ccc2O1 | inactive |
| [N-]=[N+]=NCCOCCNC(=O)CCCOc1ccc(CS(=O)c2nnc(-c3ccc(F)cc3)o2)nc1 (centres undefined) | active |
| C[C@@H]1CN([C@@H](C)CO)C(=O)c2cccc(NS(=O)(=O)c3ccc(F)cc3)c2O[C@@H]1CN(C)S(=O)(=O)c1cn(C)cn1 | inactive |
| CO[C@H]1CN(C)C(=O)c2cc(NC(=O)Nc3ccccc3F)ccc2OC[C@@H](C)N(CCC(F)(F)F)C[C@@H]1C | inactive |
| O=C(NC1=C(c2ccc(OC(F)(F)F)cc2)C(=O)c2ccccc2C1=O)c1ccc(Br)cc1 | inactive |
| COc1c(O)cc2oc3cc(O)c(CC=C(C)C)c(O)c3c(=O)c2c1CC=C(C)C [alpha-MANGOSTIN ] | active |
| C[C@H]1CCCCO[C@H](CN(C)S(=O)(=O)c2ccc(Cl)cc2)[C@@H](C)CN([C@@H](C)CO)C(=O)c2cc(NC(=O)c3ccncc3)ccc2O1 | inactive |
| Oc1c(Cl)cc(Cl)c2cccnc12 | active |
| CSc1ccc2c(c1)N(CCC1CCCCN1C)c1ccccc1S2.Cl (centres undefined) | active |
| COc1ccc(S(=O)(=O)N(C)C[C@@H]2Oc3ccc(NC(=O)NC(C)C)cc3C(=O)N([C@H](C)CO)C[C@H]2C)cc1 | inactive |
| COc1ccc(CN(C)C[C@@H]2OCCCC[C@H](C)Oc3ccc(NC(=O)CCC(F)(F)F)cc3C(=O)N([C@H](C)CO)C[C@@H]2C)cc1 | inactive |
| C[C@H](CO)N1C[C@H](C)[C@H](CN(C)C(=O)C2CCCCC2)OCCCC[C@H](C)Oc2ccc(NC(=O)CCC(F)(F)F)cc2C1=O | inactive |
| C[C@@H]1CN([C@H](C)CO)C(=O)c2cc(NS(=O)(=O)c3ccc(F)cc3)ccc2O[C@H]1CN(C)C(=O)Nc1ccc(C(F)(F)F)cc1 | inactive |
